Test results taken from PubChem BioAssay (NCI).
About 79,000 compounds went through this panel and 15% of them were active in at least one assay; those are over-represented in the sample as a whole. Values without a mark were called inactive. Activity calls are given as the source filed them. Rule as the data show it: active = growth inhibition above about 70%; inactive = the rest.

Assay: NCI Yeast Anticancer Drug Screen. Data for the sgs1 strain (AID 173);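 also: 0% = growth of vehicle-only control cultures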
Details: S. cerevisiae sgs1 mutant, hits give high values
Protocol: Growth inhibition of yeast strains with defined genetic alterations is measured as a screen for potential anti-cancer activity. Selected strains with alterations in DNA damage repair or cell cycle control were exposed to compounds and growth inhibition was measured relative to vehicle treated controls. The strain used in this assay is sgs1

SMILES	growth inhibition (at 1.2 µM) [%]	growth inhibition (at 3.7 µM) [%]	growth inhibition (at 11.0 µM) [%]	growth inhibition (at 33.0 µM)	growth inhibition (at 100.0 µM)
OC(/C=C/c1ccccc1)(Cc1cc(-c2ccccc2)n[nH]1)c1ccccc1 (stereo not given)	-9	6	4	9%	1%
CNC(=O)OCc1c(COC(=O)NC)c2n(c1C)-c1ccc(OC)cc1CCC2	-15	-15	-16	95% (active)	99% (active)
CCCCOC(=O)Nc1ccc(C)c(NC(=O)OCCCC)c1	-4	-5	8	47%	72% (active)
COc1nc2c(c(=O)n1C)N=C(c1ccccc1)[C@H](C(CC(=O)c1ccccc1)c1ccccc1)C(c1ccccc1)N2 (stereo not given in full)	-9	-10	23	40%	71% (active)
C=C1C(=O)OC2CC1C(OC(C)=O)C/C(C)=C/CC/C(C)=C\CCC2(C)O (stereo not given)	13	27	40	55%	90% (active)
CCOC(=O)[C@H]1Nc2ccc(OC)cc2C2c3ccccc3CC21 (stereo not given in full)	22	15	24	71% (active)	90% (active)
COC1=C(OC)C(=O)C(Sc2ccc3ccccc3c2)=CC1=O	-25	-17	23	93% (active)	93% (active)
CCOC(=O)CC1(C(=O)OCC)c2[nH]c3ccccc3c2CCN1Cc1ccccc1 (stereo not given)	-4	-7	-5	0%	40%
